LmPK inh: LmPK (Leishmania mexicana) enzyme inhibition; Q27686; purified LmPK, Kinase-Glo ATP luminescence, 1 h; Potency, µM (top dose mostly 57.5 µM), without a hit: at the top dose activity change, negative = inhibition, hits mostly inhibitors; hit rate 0.37% among 290,000; further: potency means the concentration at half of the fitted maximal effect; on the % scale 0 is the no-effect control and ±100 the full control effect
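Purified LmPK (0.1 nM) converted ADP (0.1 mM) to ATP with PEP (0.5 mM) in imidazole buffer pH 7.2 with KCl and MgCl2, 1 h at room temperature. ATP was read by Kinase-Glo luminescence; data normalized to uninhibited and no-enzyme controls.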
NS1 inh: inhibitors of influenza NS1 protein function. Potency, µM (titrated, usually from 46.1 µM), inactives show at the top dose activity, positive = more growth. hit rate 0.4% among 270,000. AID 2326; calls by dose curve; further: potency means the concentration at half of the fitted maximal effect; actives are rising curves; nearly all actives have a fitted effect of over 50% in size
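A cell-based growth assay was used: compounds that relieve NS1-induced slow growth of budding yeast raise OD600. Assay medium was yeast nitrogen base with ammonium sulphate and -URA supplement, pH 6.0, with 2% galactose.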
TbPYK inhibitor: blocks Trypanosoma brucei pyruvate kinase; Q57TT1; TbPYK enzyme, Kinase-Glo Plus ATP luminescence, 45 min; Potency, µM (top dose mostly 76.8 µM), for the others: at the top dose activity, negative = inhibition, most hits filed as inhibitors; hit rate 0.12% among 410,000; AID 624173; further: potency means the concentration at half of the fitted maximal effect; on the % scale 0 is the no-effect control and ±100 the full control effect; nearly all actives have a fitted effect of over 50% in size
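Readout: single end-point luminescence (Kinase-Glo Plus, 10 min). Reaction conditions were TbPYK/substrate plus 130 uM ADP, 45 min at RT, pH 7.2 TEA buffer. No-enzyme wells served as controls, and data were normalized before concentration-response fitting.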
AMA1-RON2 inh: AMA1-RON2 (P. falciparum) interaction inhibition | AID 720542 | AlphaScreen AMA1-biotinylated RON2 peptide binding | Potency, µM (titrated, usually from 58.2 µM), without a hit: at the top dose activity change, negative = inhibition, most hits filed as inhibitors | hit rate 0.2% among 360,000;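 further: potency means the concentration at half of the fitted maximal effect; 0% = vehicle wells and -100% = peptide control; nearly all actives have a fitted effect of over 45% in size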
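AMA1 (3D7) with his tag at 25 nM final met compounds first, then biotinylated RON2 peptide at 25 nM; detection used donor plus acceptor beads, 10 µg/mL apiece, read by AlphaScreen after 30 min at room temperature.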
Giardia FBPA inh: inhibitors of Giardia lamblia fructose-1,6-bisphosphate aldolase; A8B2U2; purified Giardia FBPA; Potency, µM (series often up to 59.6 µM), inactives show at the highest dose activity, negative = inhibition, most hits filed as inhibitors; hit rate 0.71% among 290,000; further: potency means the concentration at half of the fitted maximal effect; on the % scale 0 is the no-effect control and ±100 the full control effect; nearly all actives have a fitted effect of over 55% in size
Target sequence (A8B2U2 whole entry, looked up): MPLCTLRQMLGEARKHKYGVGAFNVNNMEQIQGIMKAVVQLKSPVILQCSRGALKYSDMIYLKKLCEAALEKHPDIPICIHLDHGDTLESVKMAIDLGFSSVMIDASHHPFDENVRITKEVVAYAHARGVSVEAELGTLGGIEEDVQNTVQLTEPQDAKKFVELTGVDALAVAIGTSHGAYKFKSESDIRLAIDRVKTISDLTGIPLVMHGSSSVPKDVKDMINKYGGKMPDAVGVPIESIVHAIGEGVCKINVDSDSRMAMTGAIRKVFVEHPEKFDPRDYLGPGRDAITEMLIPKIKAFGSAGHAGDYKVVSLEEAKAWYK
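Giardia FBPA (40 nM reagent) was preincubated 10 min at RT with compound (up to 57.5 uM final), then substrate plus GAPDH/TPI/NAD/arsenate coupling system with diaphorase/resazurin was added; resorufin fluorescence (525/598 nm) was read after 20 min.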
NS1 inh valid: validation of influenza NS1 protein function inhibitors | influenza NS1 function cell assay, 15-point titration | shares compounds with NS1 inh | activity change, negative = inhibition, % at 32.9 µM | 1,400 tested, under 10 active; calls by dose curve; further: 0% is about no effect
* hit, by the source's call; [ ] = dose if it differs, or a comment. Hits are enriched below; roughly 1.2% of the tested compounds scored in any of these assays. Unless noted, the call rests on the fitted dose curve; in most records, active means well fitted curve in the direction sought with a large enough effect; inconclusive means small, poorly fitted or top-dose-only effect, or another doubt; inactive means no such curve, though single readings can be large; an effect the other way counts as inactive or inconclusive.

O=C(N/N=C\c1c(O)ccc2ccccc12)c1ccc(Cn2cccn2)o1 was read as LmPK inh 0%, NS1 inh inconclusive, TbPYK inhibitor -7%, AMA1-RON2 inh 42%[11.6 µM], Giardia FBPA inh -9% and NS1 inh valid -5.
`NC(=O)c1ccsc1NC(=O)C1CCCN1S(=O)(=O)c1ccc(Cl)cc1` (stereo unspecified) gave LmPK inh 10%, NS1 inh 8.9µM*, TbPYK inhibitor 5%, AMA1-RON2 inh 8%, Giardia FBPA inh -2% and NS1 inh valid -24.
COc1ccc(NCC(O)COc2ccc(C(C)(C)C)cc2)cc1 (stereo unspecified) was read as LmPK inh 4%, TbPYK inhibitor 0%, AMA1-RON2 inh inconclusive and Giardia FBPA inh -6%.
`COc1cc2cc(CNc3ccc(C)cc3)c(=O)n(CC(=O)Nc3ccc(C(C)C)cc3)c2cc1OC` gave TbPYK inhibitor -7%.
Screening Cc1ccc(Cc2nc(-c3ccccn3)no2)cc1 returned LmPK inh -7%, NS1 inh -3%, TbPYK inhibitor 3%, AMA1-RON2 inh -16% and Giardia FBPA inh 4%.
C[C@H](NC(=O)c1nc[nH]c1C(=O)N[C@@H](Cc1ccccc1)C(=O)OCc1ccccc1)C(=O)OCc1ccccc1 was read as LmPK inh -5%, NS1 inh 7.9µM*, TbPYK inhibitor 4%, AMA1-RON2 inh 97%, Giardia FBPA inh -6% and NS1 inh valid 17.
For O=c1cc(-c2ccc(O)c(-c3c(O)cc(O)c4c(=O)cc(-c5ccc(O)cc5)oc34)c2)oc2cc(O)cc(O)c12 the results were LmPK inh 0%, NS1 inh 10µM*, TbPYK inhibitor 2%, AMA1-RON2 inh 80%, Giardia FBPA inh -7% and NS1 inh valid 26.
Screening CC1(OC(=O)c2cnc3ccccc3n2)C(=O)C=C2C=C(c3ccsc3)OC=C2C1=O (stereo unspecified) returned Giardia FBPA inh 2%.
`COc1ccc([C@]23Cc4cc(C#N)ccc4C(O2)C2=C(CC4(CCCCC4)OC2=O)O3)cc1` gave LmPK inh -11%[11.5 µM], NS1 inh inconclusive and Giardia FBPA inh 7%[12.9 µM].
`Cc1sc(NC(=O)c2sc3nc4c(C)cccc4cc3c2N)c(C#N)c1C` gave LmPK inh -3%, NS1 inh inconclusive, TbPYK inhibitor -13%, AMA1-RON2 inh 16%, Giardia FBPA inh inconclusive and NS1 inh valid 5.
CC(C)(C)OC(=O)CNC(=O)c1[nH]cnc1C(=O)NC(c1ccccc1)c1ccccc1 was read as LmPK inh -1%, NS1 inh 14µM*, TbPYK inhibitor 1%, AMA1-RON2 inh 126%, Giardia FBPA inh -18% and NS1 inh valid -25.
For COc1ccc(C)cc1NC(=O)C(Sc1nnc(-c2cccs2)o1)c1ccccc1 (stereo unspecified) the results were LmPK inh -3%, NS1 inh 11µM*, TbPYK inhibitor 0%, AMA1-RON2 inh 45%[11.6 µM], Giardia FBPA inh 4% and NS1 inh valid -26.
`N#Cc1nc(Nc2ccccc2)nc(NC2CCCC2)n1` gave Giardia FBPA inh -11%.
For CS(=O)(=O)N1CCc2cc(-c3csc(NC(=O)Cc4ccccc4)n3)ccc21 the results were LmPK inh 4%, NS1 inh 10µM*, TbPYK inhibitor -2%, AMA1-RON2 inh -2%, Giardia FBPA inh 0% and NS1 inh valid 4.
`Cc1cc(C)n(S(=O)(=O)c2cc(C(=O)O)c(Cl)cc2Cl)n1` gave LmPK inh -1%, NS1 inh inconclusive, TbPYK inhibitor -1%, AMA1-RON2 inh -2%, Giardia FBPA inh 5% and NS1 inh valid 10.
Screening Cc1ccc(NC(=O)COC(=O)c2ccc3c(c2)OCO3)cc1S(=O)(=O)N1CCCCC1 returned LmPK inh 2%, NS1 inh 10µM*, TbPYK inhibitor -8%, AMA1-RON2 inh -11%, Giardia FBPA inh 5% and NS1 inh valid 6.
For O=C(Nc1ccccc1Cl)Oc1ccc2ccccc2c1 the results were LmPK inh 4%, NS1 inh inconclusive, Giardia FBPA inh -6% and NS1 inh valid 1.

Source: PubChem BioAssay (National Center for Advancing Translational Sciences (NCATS))
